Assay outcomes as filed in PubChem.
Methyltransferases – Primary Screen for Target Class Profiling of Small Molecule Inhibitors of Methyltransferases. purified enzyme, MTase-Glo SAH luminescence; stronger effect = lower value. calls only at 40 µM. 25,000 tested, 3.9% active; call rule not given here
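Each enzyme was assayed with SAM and its substrate. SAH formation detected by MTase-Glo luminescence; single-point 40 uM screen[…].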
* = called active by the depositor; ! = not confirmed by another sample. The full list was thinned out, with hits kept by preference. On the % scale 0 is the no-effect control and ±100 the full control effect.

COc1ccccc1OCCN1CC(COc2cccc3[nH]c4ccccc4c23)OCC1=O (stereo not drawn) was read as Methyltransferases inactive.
Screening CC(=O)O[C@H]1[C@H](OC(=O)C(C)C)[C@]2(C)OC3(CC[C@]2(C)[C@H]2CCC[C@]4(CO4)[C@]12C)COC(=O)C3 (stereo partly drawn) returned Methyltransferases inactive.
Screening CCCCN(CC)CCN1C(=O)c2cc3occc3n2CC1(C)C(=O)NC1CCCCCCC1 (stereo not drawn) returned Methyltransferases inactive.
`CCOc1ccccc1CN1C(=O)c2nc3ccccc3n2CC1(C)C(=O)NC1CCCCC1C` (stereo not drawn) gave Methyltransferases inactive.
For C=CC(=O)Nc1ccc(CN2C(=O)N(c3cc(OC)cc(OC)c3)Cc3cnc(Nc4ccc(N5CCN(C)CC5)cc4)nc32)cc1 the results were Methyltransferases active.
Screening CC1CCC(NC(=O)CCc2nnc3n(Cc4ccc(Cl)cc4)c(=O)c4ccccc4n23)CC1 (stereo not drawn) returned Methyltransferases inactive.
Screening CC1(C)CC[C@]2(C(=O)O)CC[C@]3(C)C(=CCC4[C@@]5(C)C(=O)C[C@H](O)[C@@](C)(CO)C5CC[C@]43C)[C@@H]2C1 (stereo partly drawn) returned Methyltransferases inactive.
Screening CC(C)C(=O)OC[C@H]1O[C@H](O[C@H]2O[C@H](CO)[C@@H](O)[C@H](O)[C@H]2O)[C@H](O)[C@@H](O)[C@@H]1O returned Methyltransferases inactive.
CCCN1C(=O)c2c(C(=O)NCc3ccc(SC)cc3)ncn2CC1(C)C(=O)NCCC(C)C (stereo not drawn) was read as Methyltransferases inactive.
For CCCC1CCC(c2ccc(C(=O)COC(=O)C(Cc3c[nH]c4ccccc34)NC(=O)c3ccc(Cl)cc3)cc2)CC1 (stereo not drawn) the results were Methyltransferases inactive.
COc1ccc2cc3n(c2c1)CC(C)(C(=O)NC1CCCCCC1)N(c1ccccc1F)C3=O (stereo not drawn) was read as Methyltransferases inactive.
`O=c1cc(-c2ccc(O)c(O)c2)oc2cc(O)cc(O)c12` gave Methyltransferases inactive.
For COc1cccc(C2c3cccn3-c3sc4c(c3CN2C(=O)Nc2ccccc2)CCCC4)c1 (stereo not drawn) the results were Methyltransferases inactive.
`C=C1C(=O)OC2CC3(C)C(CC12)C(C)=CC(O)C3OC(C)=O` (stereo not drawn) gave Methyltransferases active.
`C=CCn1c(=O)c2cnc(Nc3ccc(N4CCN(C)CC4)cc3)nc2n1-c1cccc(C(C)(C)O)n1` gave Methyltransferases active.
For O=C(NCCc1ccccc1)c1ccc2c(c1)n(Cc1cccc(F)c1)c(=O)c1ccnn12 the results were Methyltransferases inactive.
CCC(C)NC(=O)c1ccc2c(=O)n(CC(C)C)c3nn(Cc4ccccc4F)c(=O)n3c2c1 (stereo not drawn) was read as Methyltransferases inactive.
Screening CN(CC(=O)NC1CCCCC1)S(=O)(=O)c1ccc2[nH]c3c(c2c1)CCCC3 returned Methyltransferases inactive.
Cc1cc(N(C)C)ccc1-c1nc2ccc(-c3nc4ccc(N5CCN(C)CC5)cc4[nH]3)cc2[nH]1 was read as Methyltransferases active.
Screening CC1(C(=O)NC2CCCCC2)Cn2nc(-c3cccs3)cc2C(=O)N1Cc1cccc(Cl)c1 (stereo not drawn) returned Methyltransferases inactive.
Cc1ccsc1CCNS(=O)(=O)c1ccc2[nH]c3c(c2c1)CCCC3 was read as Methyltransferases inactive.
Screening CN(CC(=O)N1CCOCC1)S(=O)(=O)c1ccc2c(c1)CCCC(=O)N2 returned Methyltransferases inactive.
`CC(C)(O)C1CC=C(C(=O)OC[C@H]2O[C@@H](Oc3cc(C(=O)O)cc(O)c3O)[C@H](O)[C@@H](O)[C@@H]2O)CC1` (stereo partly drawn) gave Methyltransferases active.
For CCCN1C(=O)c2c(C(=O)NCc3cccc(OC)c3)ncn2CC1(C)C(=O)NCCC(C)C (stereo not drawn) the results were Methyltransferases inactive.
CC1(C(=O)NC2CCCC2)Cn2c(ccc2-c2ccco2)C(=O)N1c1ccc(F)cc1 (stereo not drawn) was read as Methyltransferases inactive.
Screening Cc1ccc(-c2noc(-c3cccc(S(=O)(=O)N4CCN(c5cccc(C)c5C)CC4)c3)n2)cc1 returned Methyltransferases inactive.
CCN(CC)CCCNC(=O)CCc1nnc2n(Cc3ccc(F)cc3)c(=O)c3ccccc3n12 was read as Methyltransferases active.
COc1ccc(C(=O)N(CCC(C)C)Cc2nc(C)c(C)n2Cc2ccccc2C)c(OC)c1 was read as Methyltransferases active.
CCOc1ccc(CCN2C(=O)c3c(C(=O)OC)ncn3CC2(C)C(=O)NC2CCCCCC2)cc1 (stereo not drawn) was read as Methyltransferases inactive.
For Cc1ccc(NC(=O)CSc2nnc3n(CC(C)C)c(=O)c4cc(F)ccc4n23)cc1 the results were Methyltransferases inactive.
CN1C(=O)c2cc(C(=O)N3CCCC3)nn2CC1(C)C(=O)NCc1ccc(F)cc1 (stereo not drawn) was read as Methyltransferases inactive.
For COc1ccc(-c2nc3ccccc3[nH]2)cc1 the results were Methyltransferases active.
Oc1cc(CNC(=S)/C=C/c2cc(O)c(O)c(Br)c2)cc(O)c1O was read as Methyltransferases active.
`COC(=O)c1cc2n(n1)CC(C)(C(=O)NC1CCCCC1)N(c1cc(C)cc(C)c1)C2=O` (stereo not drawn) gave Methyltransferases inactive.
For Cc1ccc(CNC(=O)C2(C)Cn3cnc(C(=O)NCCc4ccccc4)c3C(=O)N2C2CC2)cc1 (stereo not drawn) the results were Methyltransferases inactive.
Screening Cn1c(=O)c2ccc(C(=O)NC3CCCCC3)cc2n2c(=O)n(CC(=O)c3ccccc3)nc12 returned Methyltransferases inactive.
`CCc1ccccc1S(=O)(=O)NCCn1c(CCc2ccccc2)nc2ccccc21` gave Methyltransferases inactive.
CC(C)Cn1c(=O)c2ccc(C(=O)NC3CCCC3)cc2n2c(SCC(=O)NC3CCCC3)nnc12 was read as Methyltransferases inactive.
COC(=O)C1=C2Nc3ccccc3C23CCN2CCCC(C(C)O)(C1)C23 (stereo not drawn) was read as Methyltransferases active.
Screening CCN1C(=O)c2cc(C(=O)N3CCN(c4cccc(OC)c4)CC3)nn2CC1(C)C(=O)NC1CCCC1 (stereo not drawn) returned Methyltransferases inactive.
For CC1CN(c2cc3c(cc2F)c(=O)c(C(=O)O)cn3-c2ccc(F)cc2F)CCN1 (stereo not drawn) the results were Methyltransferases inactive.
COc1cc(NC(=O)c2cc3n(n2)CC(C)(C(=O)NC2CCCCCC2)N(C)C3=O)cc(OC)c1 (stereo not drawn) was read as Methyltransferases inactive.
For CN1C(=O)c2cc(C(=O)NCc3cccc(Cl)c3)nn2CC1(C)C(=O)NC1CCCCC1 (stereo not drawn) the results were Methyltransferases inactive.
`O=S(=O)(c1ccccc1)c1nnn2c1nc(Nc1cccc(F)c1)c1ccccc12` gave Methyltransferases inactive.
`Cc1ccc(C)c(N2CCN(S(=O)(=O)c3ccc4[nH]c(=O)[nH]c4c3)CC2)c1` gave Methyltransferases inactive.
